Structures are written as SMILES. About 83,000 compounds went through this panel and 20% of them were active in at least one assay; those are over-represented in the sample as a whole.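 Assay: single dose, 48 h. Readout: percent growth (0 = no net growth; negative = cell death). Active: <10.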 A number with no mark means an inactive call. Calls of active or inactive are those of the source.

Common to all, as to assay: NCI-60 one-dose screen, 48 h (100 = growth as untreated, 0 = no growth, -100 = all killed)
Holding throughout (conditions): 10 µM unless noted

Test [1] concerns BT-549 breast.
Test [2] deals with MDA-MB-435 melanoma.
In test [3] the test system is SW-620 colon.
The subject of test [4] is MCF7 breast.
In test [5] the test system is HCT-116 colon.
Test [6] deals with HCC-2998 colon.
The test system of test [7] is KM12 colon.

As to `N#Cc1c(-c2ccc(Cl)cc2)nc(SCc2ccc([N+](=O)[O-])cc2)nc1N1CCNCC1`, the growth in test [1] was 89.6%; in test [2], -63.3% (active); in test [3], -52.8% (active); in test [4], -43.9% (active); in test [5] it was -91.5% (active); in test [6], -40.1% (active).

For the molecule `NS(=O)(=O)c1cccc(Nc2nc(SCC(=O)c3ccc(Br)cc3)nc3ccccc23)c1`, the growth in test [1] is -40.8% (active); in test [2] it was 75.3%; in test [3], 63.7%; in test [4] it was 32.4%; in test [5], 38.9%; in test [6] it was 86.1%. In test [7], the growth was 69.7%.

On to `Nc1cc(-c2c[nH]c3ccccc23)nc2cc(-c3c[nH]c4ccccc34)nn12`, for which the growth is 84.4% in test [1]; 70.9% in test [2]; -25.1% (active) in test [3]; 26.7% in test [4]; 30.7% in test [5]; 21% in test [6]. Moreover, the growth in test [7] was 10.3%.

As for `Cc1cc2nc3c4cc(Cl)ccc4n(CC(=O)NCCN(C)C)c3nc2cc1C`, the growth is 88.1% in test [1]; 67.9% in test [2]; -80.8% (active) in test [3]; -19.8% (active) in test [4]; -85.3% (active) in test [5]; 82.6% in test [6]. For the same molecule, in test [7], the growth was 86.2%.

For the molecule `C/C(=N\NC(N)=O)c1c(O)sc(=O)[nH]c1=O`, the growth in test [1] was 95.3%; in test [2], 104%; in test [3] it was 97.5%; in test [4], 93.4%; in test [5] it was 91%; in test [6], 110%. For the same molecule, the growth in test [7] is 100%.

In the case of `CN(C)c1ccc(/C=C2\Cc3c(F)ccc(Br)c3C2=O)cc1`, the growth in test [1] was 117%; in test [2], 92.7%; in test [3], 89.9%; in test [4] it was 39.8%; in test [5] it was 98.5%; in test [6], 104%. The growth in test [7] is 93.1%.

For `N/C(=N\c1nc2c(Br)cccc2s1)C(Br)Br`, the growth in test [1] is 29.2%; in test [2], -48.2% (active); in test [3] it was -39.2% (active); in test [4] it was -26.3% (active); in test [5], -56.1% (active); in test [6], 3.14% (active). The growth in test [7] was 3.67% (active).

Regarding `Fc1ccc(-c2cc3nc(C(Cl)Cl)nc(-c4ccccc4)n3n2)cc1`, the growth was 46.5% in test [1]; 6.42% (active) in test [2]; -50.2% (active) in test [3]; 8.55% (active) in test [4]; -54.7% (active) in test [5]; -47.1% (active) in test [6]. Moreover, the growth in test [7] is -37.7% (active).

For `COc1cc(OC)c(S(=O)(=O)NNC(=O)c2ccncc2)cc1C(=O)/C=C/c1ccc(C)cc1`, the growth in test [1] is 6.18% (active); in test [2], 83.2%; in test [3], 74.8%; in test [4], 26.7%; in test [5] it was 9.81% (active); in test [6], 91.6%.

Regarding `CCN1C(=S)N(c2ccccc2)C2NC(=O)N(/N=C/C=C/c3ccccc3OC)C21` (stereo not drawn), the growth was 94.5% in test [1]; 52.6% in test [2]; 90.4% in test [3]; 62.9% in test [4]; 88% in test [5]; 130% in test [6]. Moreover, in test [7], the growth is 88.3%.

Consider `O=C1NC(=C(Cl)Cl)/C(=N/S(=O)(=O)N2CCCCC2CC2(C(F)(F)F)N=N2)N1` (stereo not drawn), for which the growth was 68% in test [1]; 41.6% in test [2]; -82.2% (active) in test [3]; 9.63% (active) in test [4]; -28.8% (active) in test [5]; 5.46% (active) in test [6]. Also, the growth in test [7] was 9.36% (active).

`Clc1ccc2c(NCCCn3ccnc3)c3oc4ccccc4c3nc2c1`: the growth is 81.2% in test [1]; 32.2% in test [2]; 21.5% in test [3]; 18.2% in test [4]; 14% in test [5]; 40.8% in test [6]. For the same molecule, in test [7], the growth is 30.1%.

For the molecule `Cn1cc(-c2cc(N)n3nc(-c4cn(C)c5ccc(Cl)cc45)cc3n2)c2cc(Cl)ccc21`, the growth in test [1] is 117%; in test [2], 16.5%; in test [3], 14.6%; in test [4], 17.3%; in test [5], 75.5%; in test [6], 98.4%. Moreover, in test [7], the growth was 60.1%.

Consider `N/C(=N\c1nc2c(Cl)cc(Cl)cc2s1)C(Cl)(Cl)Cl`, for which the growth is 110% in test [1]; 75.6% in test [2]; 60.6% in test [3]; 24.8% in test [4]; 51% in test [5]; -1.09% (active) in test [6]. Further, in test [7], the growth was 1.36% (active).

In the case of `Nc1cc(-c2c[nH]c3ccc(F)cc23)nc2cc(-c3c[nH]c4ccc(F)cc34)nn12`, the growth is 103% in test [1]; 64.2% in test [2]; 4.64% (active) in test [3]; 37% in test [4]; 31.9% in test [5]; 72.5% in test [6].

With `Cc1ccc(/C=C/c2nn3c(-c4ccco4)nnc3s2)cc1C`, the growth was 107% in test [1]; 99.4% in test [2]; 98.5% in test [3]; 82.1% in test [4]; 109% in test [5]; 108% in test [6]. The growth in test [7] was 110%.

Turning to `Cc1sc2c(c1C)c(=O)nc1c(-c3nc(-c4ccc(F)cc4)no3)n[nH]n12`, the growth in test [1] was 102%; in test [2] it was 105%; in test [3], 111%; in test [4], 89.7%; in test [5], 103%; in test [6], 104%. Further, in test [7], the growth is 106%.

On to `N#Cc1nc(-c2ccccc2)oc1S(=O)(=O)N1CCN(CCc2ccccn2)CC1`, for which the growth was 107% in test [1]; 22.9% in test [2]; -24.2% (active) in test [3]; 28% in test [4]; 11.9% in test [5]; 114% in test [6]. In test [7], the growth is 84.1%.

Regarding `Cn1c(SCC(=O)Nc2ccc(-c3nc4ccc([N+](=O)[O-])cc4[nH]3)cc2)nc2ccccc2c1=O`, the growth in test [1] was 27.8%; in test [2] it was 93.4%; in test [3], 87.3%; in test [4], 45.3%; in test [5] it was 70.9%; in test [6] it was 84.6%. The growth in test [7] is 65.5%.

For the molecule `COc1cc(/C=C/C(=O)c2cc(OC)c(OC)c(OC)c2)ccc1OCc1ccccc1`, the growth in test [1] is 32%; in test [2], 45.9%; in test [3], 13.2%; in test [4] it was 8.1% (active); in test [5], 6.71% (active); in test [6], 44.6%. Besides, in test [7], the growth is 11.3%.

On to `Nc1c(C(=O)Nc2ccc(Cl)cc2)sc2nc(-c3cnccn3)cc(-c3cccs3)c12`, for which the growth in test [1] is 65.3%; in test [2] it was 77.5%; in test [3] it was 66.3%; in test [4], 55.3%; in test [5] it was 41.6%; in test [6], 104%. Moreover, the growth in test [7] is 80.2%.

As for `O=C(N/N=C/c1ccc(Br)s1)c1[nH]c2ccc(Br)cc2c1-c1ccccc1`, the growth is -11.8% (active) in test [1]; -5.5% (active) in test [2]; 23.6% in test [3]; 7.06% (active) in test [4]; -14.2% (active) in test [5]; 20.5% in test [6]. Besides, in test [7], the growth is 8.2% (active).

For `Cc1cccc2sc(/N=C(\N)C(Cl)(Cl)Cl)nc12`, the growth in test [1] was 117%; in test [2], 103%; in test [3], 103%; in test [4], 85%; in test [5] it was 101%; in test [6], 111%.

For the molecule `CN1C(=O)N(c2ccccc2)C2N=C(N/N=C/c3ccccc3)SC21` (stereo not drawn), the growth in test [1] was 52.4%; in test [2], -24.9% (active); in test [3], 15.2%; in test [4] it was 24%; in test [5], 22.5%; in test [6], 51.5%. Besides, in test [7], the growth was 22%.

Regarding `C#Cc1nc(C2=C(C)C(O)CC2)cs1` (stereo not drawn), the growth is 119% in test [1]; 105% in test [2]; 121% in test [3]; 85.1% in test [4]; 111% in test [5]; 115% in test [6]. Moreover, the growth in test [7] is 63.9%.

With `CN(C)c1ccc(/C=c2\sc3nc4ccccc4n3c2=O)cc1`, the growth in test [1] was 118%; in test [2], 101%; in test [3], 102%; in test [4] it was 70.3%; in test [5], 105%; in test [6], 107%. Moreover, in test [7], the growth was 104%.

For `COc1cc(-c2ccc3ncnc(NC(C)c4ccccc4)c3c2)cnc1OC` (stereo not drawn), the growth in test [1] is 32.6%; in test [2], 69.6%; in test [3], 69.2%; in test [4] it was 23.7%; in test [5] it was 76.8%; in test [6], 69.8%. Also, the growth in test [7] was 75.3%.

On to `O=c1[nH]c2ccc(Cl)cc2cc1CSc1ccccc1Nc1nccc(-c2ccc(Cl)cc2)n1`, for which the growth in test [1] is 113%; in test [2], 96.8%; in test [3] it was 91.9%; in test [4], 70.3%; in test [5], 90.4%; in test [6], 119%. For the same molecule, the growth in test [7] was 92%.

On to `CCCSc1nc(Nc2ccc(/C(C)=N\NC(N)=S)cc2)c(C#N)c(-c2ccc(OC)cc2)n1`, for which the growth in test [1] was 82%; in test [2], 70.7%; in test [3], 103%; in test [4], 69.1%; in test [5] it was 45.3%; in test [6], 110%.

On to `COc1ccccc1/C=C/C=N/NC1=NC2C(S1)N(C)C(=O)N2C` (stereo not drawn), for which the growth in test [1] was 67.8%; in test [2], -57.1% (active); in test [3], 20.9%; in test [4] it was 19.9%; in test [5] it was 35.9%; in test [6], 68.3%. Moreover, the growth in test [7] was 18.2%.

Turning to `C#C[C@]1(O)CC[C@H]2[C@@H]3CC=C4c5sc(Nc6ccc(Cl)cn6)nc5CC[C@]4(C)[C@H]3CC[C@@]21C`, the growth in test [1] is 32.9%; in test [2], 41.4%; in test [3], 29.5%; in test [4], 17.6%; in test [5], 34.5%; in test [6], 80%. In test [7], the growth was 38.9%.

Turning to `COc1cc(/C=C/C(=O)c2cc(OC)c(OC)c(OC)c2)ccc1OCc1ccc(F)cc1`, the growth was 8.09% (active) in test [1]; 52.9% in test [2]; 16.9% in test [3]; 10.8% in test [4]; 5.57% (active) in test [5]; 40.2% in test [6]. Moreover, the growth in test [7] is 19%.

Regarding `O=C(CCN1C(=O)/C(=C/c2ccccc2F)SC1=S)N1CCOCC1`, the growth was 108% in test [1]; 80.8% in test [2]; 58.8% in test [3]; 30.1% in test [4]; 81.9% in test [5]; 115% in test [6]. Also, in test [7], the growth is 80.8%.

Take `c1ccc2c(NCCCN3CCOCC3)c3oc4ccccc4c3nc2c1`: the growth in test [1] is 3.61% (active); in test [2] it was -11.9% (active); in test [3] it was -0.873% (active); in test [4], 0.0447% (active); in test [5], -20.1% (active); in test [6] it was -28% (active). In addition, in test [7], the growth is 2.04% (active).
